Compound activity (PubChem BioAssay)
Only some compounds are listed: those with a hit (about 12% of all), similar ones and a draw of the others.
JMJD2A Tudor: inhibitors of human JMJD2A Tudor domain. O75164. AlphaScreen JMJD2A-Tudor / H3K4me3 peptide binding. Potency, µM (titrated, usually from 114 µM), most hits filed as inhibitors. actives 4.4% (n = 390,000). AID 504339; further: nearly all actives have a fitted effect of over 50% in size
PLK1 PBD inh: inhibitors of human PLK1 polo-box domain binding; P53350; Plk1 PBD binding of FITC phosphopeptide, fluorescence polarization; Potency, µM, actives largely listed as inhibitors; actives 2.8% (n = 360,000); further: series mostly up to about 57 µM; nearly all actives have a fitted effect of over 65% in size
HP1b binding inh: HP1-beta chromodomain-methylated histone interaction inhibition; Potency, µM (top dose mostly 114 µM), actives largely listed as inhibitors; AlphaScreen HP1-beta / biotin-H3K9me3 peptide binding; AID 540317; actives 0.56% (n = 390,000); P83916; further: nearly all actives have a fitted effect of over 70% in size
Target sequence (P83916 whole entry, looked up): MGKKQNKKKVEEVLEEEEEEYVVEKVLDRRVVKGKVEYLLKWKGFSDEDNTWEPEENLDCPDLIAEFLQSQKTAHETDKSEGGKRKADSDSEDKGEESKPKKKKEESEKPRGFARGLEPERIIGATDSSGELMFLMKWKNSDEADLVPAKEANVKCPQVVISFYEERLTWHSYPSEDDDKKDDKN
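Compound inhibition of the preformed complex between 50 nM HP1-beta and 50 nM biotinylated H3K9me3 peptide was read by AlphaScreen. Buffer was PBS pH 7.4 with 0.01% Tween-20. Incubations ran 30 min at room temperature, with 10 ug/mL donor/acceptor beads.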
G9a block: inhibitors of human histone lysine methyltransferase G9a; Q96KQ7; G9a H3K9 monomethylation, AlphaScreen, 2 h; Potency, µM (doses to about 102 µM), actives largely listed as inhibitors; actives 8.8% (n = 350,000); AID 504332; further: nearly all actives have a fitted effect of over 75% in size
Target sequence (Q96KQ7 913-1193 limits assumed): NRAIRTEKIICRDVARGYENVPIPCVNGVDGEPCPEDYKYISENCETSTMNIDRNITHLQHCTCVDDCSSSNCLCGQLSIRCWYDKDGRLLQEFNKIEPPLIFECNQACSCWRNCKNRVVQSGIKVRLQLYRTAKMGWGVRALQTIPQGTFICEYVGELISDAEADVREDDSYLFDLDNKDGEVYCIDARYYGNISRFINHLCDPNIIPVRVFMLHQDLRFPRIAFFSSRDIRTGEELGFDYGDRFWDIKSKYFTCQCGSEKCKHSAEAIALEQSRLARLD
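Readings reflect AlphaScreen signal from monomethyl-H3K9 antibody detection. HMT at 20 nM; substrate b-H3K9 500 nM; cofactor SAM 20 uM; 2 h RT reaction; compounds tested as titrations in qHTS with 15 min preincubation.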
Sfp inh: Sfp phosphopantetheinyl transferase inhibition; Biochemical Sfp PPTase activity, qHTS; Q9F4F7; AID 1490; Potency, µM, actives largely listed as inhibitors; actives 3.5% (n = 310,000);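 further: the enzyme is Sfp with the accession as filed and its product quenches rhodamine fluorescence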
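Step 1, compound plus 15 nM Sfp-PPTase, 15 min, room temperature. Step 2, add rhodamine-CoA (5 uM) and BHQ-2-YbbR (12.5 uM). Step 3, read 525/598 nm fluorescence at 0 and 30 min.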
BAZ2B block: inhibitors of human BAZ2B bromodomain; Q9UIF8; AlphaScreen BAZ2B-H3K14Ac peptide displacement; Potency, µM (titrated, usually from 114 µM), actives largely listed as inhibitors; actives 4.4% (n = 360,000); AID 504333; further: nearly all actives have a fitted effect of over 60% in size
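AlphaScreen displacement: compounds (up to 110uM) incubated 30 min at room temperature with a preformed 50 nM BAZ2B/50 nM biotinylated H3K14Ac peptide complex in PBS pH 7.4 with Tween-20. Donor and acceptor beads at 10 ug/mL final added, 20 min light-protected before reading.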
Hits are given with their value; - = inactive; ? = inconclusive; . = not tested or not shown; ! = not active in a repeat; [ ] = another dose, or the depositor's remark. The call rests on the fitted dose curve; in most records, active means well fitted curve in the direction sought with a large enough effect; inconclusive means small, poorly fitted or top-dose-only effect, or another doubt; inactive means no such curve, though single readings can be large; an effect the other way counts as inactive or inconclusive.

SMILES | JMJD2A Tudor | PLK1 PBD inh | HP1b binding inh | G9a block | Sfp inh | BAZ2B block
Oc1ccccc1C1C=C(c2ccc3c(c2)OCO3)NC(c2ccc(Br)cc2)N1 (centres undefined) | - | . | - | . | . | .
CCCCn1c(N)c(N(CC(C)C)C(=O)COC(=O)c2ccccc2NCCO)c(=O)[nH]c1=O | - | - | - | 3.98µM | . | 70.8µM
CC1(C)Cc2c(c(N3CCOCC3)nc3sc(C(=O)Nc4ccc(Cl)cc4)c(N)c23)CO1 | - | - | - | 10µM! | 32µM | -
CCc1cc(C(=O)N(CC(C)C)c2c(N)n(Cc3ccccc3)c(=O)[nH]c2=O)sc1C | - | - | - | -[2.33 µM] | . | -
CCOc1ccc(Nc2nc(N)c([N+](=O)[O-])c(N3CCN(CC)CC3)n2)cc1 | ? | - | ? | -[2.33 µM] | - | 50µM
O=C(NCc1ccc(Cl)cc1)c1cnc2sc(N3CCCC3)nn2c1=O | 79.4µM | . | - | - | . | -
O=C(Nc1cc(S(=O)(=O)N2CCOCC2)ccc1N1CCOCC1)c1cccs1 | 89µM | - | - | -[2.33 µM] | . | -
Cc1ccc(-n2cc(CNCCCn3cccn3)c(-c3cccc(C)c3)n2)cc1 | - | - | - | - | - | -
CCC(C)N(C(=O)CSc1ccc(NC(C)=O)cc1)C1CCS(=O)(=O)C1 (centres undefined) | - | 29.9µM | - | ? | - | -
N#Cc1ccc[n+](CC(=O)c2ccc(Cl)cc2)c1 | - | - | - | 79.4µM | - | -
COC(=O)[C@H]1C[C@@]2(O)CN(S(=O)(=O)c3ccc(C)cc3)C[C@@]2(OC(=O)Nc2c(C)noc2C)C[C@H]1C(=O)OC | . | - | . | . | . | .
CCS(=O)(=O)c1ncc(Cl)c(C(=O)N2CCN(c3cccc(Cl)c3)CC2)n1 | - | . | - | 13µM | . | -
CC(Nc1cccc2ccccc12)C(=O)N/N=C/c1ccc([N+](=O)[O-])cc1 (centres undefined) | ? | - | ? | ? | 31.6µM | ?
Cc1ccc(NC(=O)C2CCC(CNS(=O)(=O)c3cccc4nsnc34)CC2)c(Cl)c1 (centres undefined) | - | . | - | - | . | -
COc1ccc2c(c1O)C(=O)c1ccccc1C2=O | . | . | . | -[12.7 µM] | - | -
O=C(N/N=C/c1cccnc1)c1ccccc1OCc1cccc(Br)c1 | - | - | - | - | - | .
C(=N/N1CCN(c2ccccc2)CC1)/c1ccncc1 | ? | - | - | ? | - | -
COC(=O)c1cn(C(=O)c2cc(C)cc(C)c2)c2ccccc12 | -[11.4 µM] | 21.2µM | - | -[12.7 µM] | - | -
CC(=O)Nc1nnc(-c2ccccn2)o1 | ? | - | - | 28µM | ? | ?
Cc1ccc(C)c(N2CCN(c3ccc4cc(S(=O)(=O)N5CCCCC5)ccc4n3)CC2)c1 | - | - | - | ? | - | ?
Cc1cccc(-c2nnc(NC(=O)c3ccc(Cl)cc3)o2)c1 | - | - | - | 8.9µM | - | -
COc1cccc(Nc2n[nH]c(=S)s2)c1 | 3.2µM | 24µM | ? | 1.4µM | 50µM | ?
COc1ccc(N2CCN(C(=O)COC(=O)CNC(=O)c3ccccc3)CC2)cc1 | - | - | - | - | - | -
CCNc1nc(Cl)nc(NCc2ccccc2)n1 | - | - | - | - | - | -
C/C(=N\Nc1ccccc1[N+](=O)[O-])c1ccccc1O | 2.8µM | - | ? | 18µM | - | 2.5µM
SMILES | JMJD2A Tudor | PLK1 PBD inh | HP1b binding inh | G9a block | Sfp inh | BAZ2B block
Cc1ccc(C(OCC(O)CNC(CO)C(O)c2ccc([N+](=O)[O-])cc2)c2ccccc2)cc1 (centres undefined) | 40µM | - | ? | 13µM | - | 50µM
CC1(C)Cc2c(sc3nc[nH]c(=O)c23)CO1 | - | - | - | - | - | -
O=[N+]([O-])c1cc(Cl)cc(/C=N/n2cnnc2)c1O | - | - | - | - | - | .
COc1cc(C2N(c3ccccc3)CCN2c2ccccc2)cc(OC)c1OC | ? | - | - | ? | - | ?
Cc1ccc(OCC(=O)Nc2ccc(C(=O)OCc3cc(=O)n4ccsc4n3)cc2)cc1C | - | . | - | - | . | -
COCc1nn2c(=O)cc(N3CCNCC3)nc2s1 | - | . | . | . | . | .
COC(=O)c1cc(C)nc2c1c(=O)nc(SCc1cccc(C)c1)n2C1CC1 | - | . | - | - | . | -
CCN(C(=O)COC(=O)CCc1ccccc1OC)c1c(N)n(Cc2ccccc2)c(=O)[nH]c1=O | - | - | - | - | . | -
CCOC(=O)c1c(NC(=O)c2cc(C(C)C)on2)sc(C(C)=O)c1C | - | - | - | 7.9µM! | - | -
Cn1c(CS/C(N)=N/N=C/c2ccccc2)c(Br)c(=O)n1-c1ccccc1 | 50.1µM | 23.8µM | - | 35.5µM | 44.7µM | ?
Cc1ccc([C@@H]2C[C@H]3CN(Cc4cccc(Cl)c4)C(=O)[C@]34CCCN24)o1 | - | ? | - | ? | - | ?
CCOC(=O)c1sc(NC(=O)CCN2CCN(C)CC2)c(C(=O)OCC)c1C | - | - | - | -[12.7 µM] | - | ?
CC(=O)Nc1cc(NC(C)=O)c(N=Nc2ccccc2)cc1C | - | - | - | - | - | -
CCOc1ccc2nc(N/C(N)=N/C(=S)Nc3ccc(C)c(C)c3)nc(C)c2c1 | - | - | - | - | - | -
CC(=N\NC(=O)c1ccccc1)/C(=N/O)C(=O)Nc1ccccc1 | - | - | - | - | - | 56.2µM
CCc1ccc(NC(=O)c2ccc(F)c(S(=O)(=O)NCc3ccc(Cl)c(Cl)c3)c2)cc1 | - | . | - | - | . | -
CC(=O)NS(=O)(=O)c1ccc(NC(=S)Nc2ccccc2)cc1 | - | - | - | - | - | -
O=C(CCNC(=O)c1ccc(Cl)cc1)Nc1ccc(S(=O)(=O)N2CCCCC2)cc1 | - | - | - | - | . | -
Cc1cccc(S(=O)(=O)NC2CCN(C#N)C2)c1 (centres undefined) | - | . | . | . | . | .
COc1cc(/C=C2\N=C(c3ccccc3)OC2=O)ccc1OC(C)=O | - | - | - | . | - | -
COCCCN1C(=O)C(CC(=O)NCCCN(C)C)CC(C(=O)N(C(C)C)C(C)C)=C1C (centres undefined) | . | - | . | . | . | .
C#CCOCCOCCOCCNc1nc(N2CCOCC2)nc(N2CCN(C(=O)[C@H](CCC(=O)O)n3cc(C(N)Cc4ccc(O)cc4)nn3)CC2)n1 (some centres undefined) | 89µM | - | - | -[12.7 µM] | ? | -
Cc1nc2cc(N3CCOCC3)c(NC(=O)C3CC3)cc2c(=O)n1Cc1ccccc1 | ? | - | - | 50µM | - | ?
COc1cc2nc(N(C)C)nc(N)c2cc1OC | - | - | - | 45µM | - | -
COc1cccc(CNC(=O)C2(C)CCCCN2C)c1 (centres undefined) | . | - | . | . | . | .
COc1ccc2[nH]cc(CCNc3cc(-c4ccccc4Cl)ncn3)c2c1 | . | . | . | -[0.501 µM] | ? | .
Fc1ccc(C2=NN(c3ccccc3)C(c3ccco3)C2)cc1 (centres undefined) | - | - | - | - | - | -
Cc1c(Nc2ncccc2C(=O)O)cccc1C(F)(F)F | - | - | - | - | - | -
